In the supplement of paper PMC10127200:
Structures can show the parent of a compound that is named as a salt.

Tests used:
Assay in all cases: Euclidean distance of Cell Painting phenotypic profile (signed KS, 77 features) to DMSO centroid (dimensionless distance); 5 or 10 uM (library dependent); higher = stronger phenotypic change vs DMSO (phenoactivity)
Conditions in all cases: 48 h
786-O = tested on: 786-O
Outline: (§1)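 At 10 or 5 uM, as set by the library, and 0.1% DMSO final, compounds were applied for 48 h to five cancer lines and one healthy fibroblast line. Stained cells were imaged confocally at 20X in 9 fields per well, and Harmony extracted 77 features scored as signed Kolmogorov-Smirnov statistics against vehicle wells on the same plate. Profiles underwent plate-position correction, correlation weighting and replicate averaging at the top dose. Phenoactivity is the Euclidean distance from each such profile to the median vehicle profile.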

A549 = tested on: A549
Outline: as §1

DU145 = tested on: DU145
Outline: as §1

FB = tested on: FB
Outline: as §1

HEPG2 = tested on: HEPG2
Outline: as §1

OVCAR4 = tested on: OVCAR4
Outline: as §1

SMILES | Euclidean distance (786-O) | Euclidean distance (A549) | Euclidean distance (DU145) | Euclidean distance (FB) | Euclidean distance (HEPG2) | Euclidean distance (OVCAR4)
COc1nc(N)nc2c1ncn2[C@@H]1O[C@H](CO)[C@@H](O)[C@@H]1O [Nelarabine] | 1.28 | 1.4 | 0.995 | 2.02 | 0.531 | 1.1
O=C(NC(Cc1cc(=O)[nH]c2ccccc12)C(=O)O)c1ccc(Cl)cc1 (centres undefined) [Rebamipide] | 1.17 | 1.17 | 1.29 | 0.77 | 1.97 | 1.06
NCCNc1ccc(NCCN)c2c1C(=O)c1ccncc1C2=O [Pixantrone Maleate] | 4.41 | 3.32 | 3.46 | 4.14 | 4.48 | 3.49
CCOC(=O)c1ccc(N2NC(=O)C(=Cc3ccc([N+](=O)[O-])o3)C2=O)cc1 | 1.51 | 1.47 | 1.17 | 0.999 | 0.851 | 1.17
Clc1ccc(Cn2c(CN3CCCC3)nc3ccccc32)cc1 [Clemizole] | 1.07 | 0.265 | 1.22 | 0.972 | 0.65 | 0.648
CC(C)(O)CC(=O)NCCn1ccc2ncnc(Nc3ccc(Oc4cccc(C(F)(F)F)c4)c(Cl)c3)c21 | 1.98 | 2.02 | 1.57 | 1.52 | 1 | 1.73
OCCN1C[C@H](O)[C@@H](O)[C@H](O)[C@H]1CO [Miglitol] | 1.4 | 0.649 | 1.16 | 0.979 | 0.675 | 1.27
CC(=O)O/N=C1\C(=O)N(Cc2cc(Cl)ccc2Cl)c2ccc(Cl)cc21 | 0.757 | 0.621 | 0.687 | 0.682 | 0.571 | 1.34
CC(C)NC(=N)NC(=N)Nc1ccc(Cl)cc1 [Proguanil] | 1.21 | 1.28 | 0.798 | 0.927 | 0.823 | 1.25
CCOC(=O)C1=C[C@@H](OC(CC)CC)[C@H](NC(C)=O)[C@@H](N)C1 [Oseltamivir phosphate] | 0.628 | 0.678 | 0.967 | 1.19 | 0.883 | 1.1
O=C(NCc1ccc(Oc2ccccc2)cc1)c1nc(-c2cc(Br)c(O)c(Br)c2)no1 | 0.904 | 1.1 | 0.858 | 0.788 | 1.55 | 1.21
NC(=O)C(c1ccccc1)(c1ccccc1)[C@@H]1CCN(CCc2ccc3c(c2)CCO3)C1 [Darifenacin HBr] | 1.59 | 0.89 | 0.786 | 1.4 | 1.11 | 1.04
C1CCN2C[C@@H]3C[C@@H](CN4CCCC[C@@H]34)[C@H]2C1 [(-)-Sparteine Sulfate] | 0.93 | 0.957 | 0.846 | 1.03 | 0.474 | 1.04
NC1=N[C@@]2(c3cc(NC(=O)c4ccc(F)cn4)ccc3F)COC[C@H]2CS1 | 1.08 | 1.29 | 1.47 | 1.04 | 0.861 | 1.05
CN1CCN2c3ccccc3Cc3ccccc3C2C1 (centres undefined) [Mianserin HCl] | 2.29 | 2.41 | 0.876 | 2.86 | 1.34 | 2.29
CCN[C@@H]1C[C@H](N)[C@@H](O[C@H]2OC(CN)=CC[C@H]2N)[C@H](O)[C@H]1O[C@H]1OC[C@](C)(O)[C@H](NC)[C@H]1O [Netilmicin Sulfate] | 1.12 | 0.92 | 1.18 | 0.946 | 0.625 | 0.916
CN1CCc2c(c3ccccc3n2Cc2ccccc2)C1 [Mebhydrolin napadisylate] | 1.27 | 1.06 | 0.544 | 1.03 | 1.31 | 1.49
O=C(N/N=C/c1ccc(O)c(O)c1)c1cc2ccccc2cc1O [Dynasore] | 0.917 | 1.21 | 0.791 | 0.928 | 1.13 | 0.791
O=C1Nc2ccccc2/C1=C1/Nc2ccccc2C1=O [Indirubin] | 1.05 | 1.12 | 0.786 | 0.965 | 1.58 | 1.03
O=c1ccc2ccc(OCCCCN3CCN(c4cccc5sccc45)CC3)cc2[nH]1 [Brexpiprazole] | 1.47 | 1.82 | 2.84 | 1.52 | 2.28 | 1.15

SMILES | Euclidean distance (786-O) | Euclidean distance (A549) | Euclidean distance (DU145) | Euclidean distance (FB) | Euclidean distance (HEPG2) | Euclidean distance (OVCAR4)
O=C(O)CCC(=O)OC[C@@H](NC(=O)C(Cl)Cl)[C@H](O)c1ccc([N+](=O)[O-])cc1 [Chloramphenicol sodium succinate] | 1.83 | 1.28 | 0.814 | 0.919 | 0.53 | 1.07
O=C(CCCCCCC(=O)NO)NO [Suberohydroxamic acid] | 1.22 | 1.22 | 1.18 | 2.06 | 1.84 | 1.28
CCn1cc(C(=O)O)c(=O)c2cc(F)c(N3CCN(C)CC3)cc21 [Pefloxacin Mesylate] | 1.56 | 0.826 | 0.983 | 1.04 | 1.02 | 1.3
CCC[C@@H]1C[C@@H](C(=O)N[C@@H]([C@H]2O[C@H](SC)[C@H](OP(=O)(O)O)[C@@H](O)[C@H]2O)[C@H](C)Cl)N(C)C1 [Clindamycin Phosphate] | 1.64 | 0.653 | 0.924 | 0.907 | 0.808 | 1.38
CN(C)C(=O)c1cc2cnc(Nc3ccc(N4CCNCC4)cn3)nc2n1C1CCCC1 | 2.35 | 1.67 | 1.46 | 3.9 | 1.9 | 1.81
CS(=O)(=O)c1ccc(C2=C(c3ccccc3)C(=O)OC2)cc1 [Rofecoxib] | 1.05 | 0.859 | 0.686 | 0.821 | 0.51 | 1.24
CCc1cnn2c(NCc3ccc[n+]([O-])c3)cc(N3CCCC[C@H]3CCO)nc12 | 3.35 | 2.78 | 3.2 | 3.11 | 2.64 | 3.58
CCn1cc(C(=O)O)c(=O)c2cc(F)c(N3CCNCC3)nc21 [Enoxacin] | 1.03 | 0.783 | 1.59 | 0.837 | 2.02 | 1.35
CC(C)C(=O)OCC(=O)[C@@]12O[C@H](C3CCCCC3)O[C@@H]1C[C@H]1[C@@H]3CCC4=CC(=O)C=C[C@]4(C)[C@H]3[C@@H](O)C[C@@]12C [Ciclesonide] | 1.71 | 2.49 | 2.88 | 2.36 | 2.25 | 2.09
CC(=O)OCC(COC(C)=O)OC(C)=O [Triacetin] | 1.28 | 0.762 | 1.03 | 1.11 | 1.02 | 0.787
CCn1c(-c2nonc2N)nc2c(C#CC(C)(C)O)ncc(OC[C@H]3CCCNC3)c21 | 3.05 | 2.49 | 1.16 | 2 | 1.95 | 2.14
CC[C@H]1OC(=O)C[C@@H](O)[C@H](C)[C@@H](O[C@@H]2O[C@H](C)[C@@H](O)[C@H](N(C)C)[C@H]2O)[C@@H](CCN2C[C@H](C)C[C@H](C)C2)C[C@@H](C)C(=O)/C=C/C(C)=C/[C@@H]1CO[C@@H]1O[C@H](C)[C@@H](O)[C@@H](OC)[C@H]1OC [Tilmicosin] | 0.767 | 0.579 | 0.777 | 0.841 | 1.09 | 0.801
O=S(=O)(c1ccccc1)c1cnc2c(N3CCNCC3)cccc2c1 | 0.96 | 0.917 | 0.761 | 0.827 | 1.94 | 0.986
Cc1[nH]c(/C=C2\C(=O)Nc3ccc(S(=O)(=O)N(C)c4cccc(Cl)c4)cc32)c(C)c1C(=O)N1CCN(C)CC1 | 2.57 | 3.08 | 2.03 | 2.51 | 1.47 | 3.13
N[C@@H]1c2cccnc2[C@H](OC(=O)N2CCC(n3c(=O)[nH]c4ncccc43)CC2)CC[C@H]1c1cccc(F)c1F | 1.04 | 0.68 | 0.986 | 1.29 | 0.768 | 1.31
Cc1cc(OCc2nnc(SC3CCCC3)n2-c2cccnc2)ccc1-c1ccc(S(C)(=O)=O)cc1 | 3.57 | 3.4 | 3.15 | 2.69 | 3.86 | 3.73
CC(=O)OCC(=O)[C@@]1(O)CC[C@H]2[C@@H]3CCC4=CC(=O)CC[C@]4(C)[C@H]3[C@@H](O)C[C@@]21C [Hydrocortisone acetate] | 1.17 | 2.28 | 1.4 | 1.96 | 1.05 | 1.41
Cc1cc(-c2ccccc2)nnc1NCCN1CCOCC1 [Minaprine dihydrochloride] | 0.893 | 1.02 | 0.918 | 1.32 | 0.555 | 1.06
Cc1coc2c1C(=O)C(=O)c1c-2ccc2c1CCCC2(C)C [Tanshinone IIA] | 1.26 | 2.73 | 0.982 | 1.04 | 1.54 | 1.36
